MazEF act: MazEF (E. coli) toxin RNase activation. FAM/BHQ RNA-DNA oligo cleavage fluorescence, 5 h. P0AE70. activation, % at 20 µM. hit rate 0.32% among 350,000; in the data active means activation above about 50%
Bead autofluor: compound fluorescence in toxin protease inhibitor counterscreen. compound autofluorescence counterscreen, microsphere flow cytometry; stronger effect = higher value. fluorescence intensity (concentration not given with the values). hit rate 3.1% among 360,000; in the data active means fluorescence intensity above about 16000; inconclusive means no clear call, values can overlap the other calls
BoNT F protease: inhibitors of Botulinum neurotoxin F light chain protease. Multiplex microsphere protease cleavage assay, flow cytometry. inhibition, % at 10 µM. hit rate 0.22% among 360,000; in the data active means inhibition above about 35%, passing the limit was not always enough; inconclusive means no clear call, values can overlap the other calls
BoNT A protease: BoNT A light chain protease inhibition | multiplex microsphere protease substrate cleavage, flow cytometry | inhibition, % at 10 µM | hit rate 0.17% among 360,000
Anthrax LF inh2: anthrax lethal factor protease inhibition. P15917. multiplex microsphere protease cleavage assay, LF. inhibition, % at 10 µM. hit rate 0.12% among 360,000. AID 588501
Large screens that a line does not name were inactive. In the library only some 3.7% were active in any assay of this set; here they are far more common. Unless noted, no stated cut-off is given here; in the data, active means inhibition above about 30%; inconclusive means no clear call, values can overlap the other calls; inactive means below that.

Cc1nn(Cc2ccccc2)c(Cl)c1C(=O)NCCc1ccccc1	none
COc1ccc(S(=O)(=O)NC(Cc2cnc[nH]2)C(=O)O)cc1 (centres undefined)	none
CCN1C=CC(=C2C(=O)c3ccccc3C2=O)C=C1	Bead autofluor 17505
CN(C)c1nc(OCCNC(=O)COc2ccc(Cl)cc2Cl)nc(N2CCCCC2)n1	none
COC(=O)c1ccccc1NC(=O)COc1ccccc1	none
N#CC1=C2SCN(Cc3ccco3)CN2C(=O)CC1c1c(F)cccc1Cl (centres undefined)	none
CC1CCN(C(=O)COC(=O)c2cccc(NS(=O)(=O)c3ccccc3)c2)CC1	none
CC(=O)Nc1ccc(S(=O)(=O)N2CCN(c3cc4c(cc3[N+](=O)[O-])n(C)c(=O)n4C)CC2)cc1	Bead autofluor 21248
CC(C)CNC(=O)COC(=O)c1c2c(nc3ccccc13)/C(=C/c1cccs1)CC2	BoNT A protease 31
O=C(CNS(=O)(=O)c1ccccc1)OCC(=O)c1ccccc1Cl	none
Cc1nn(Cc2ccc(Cl)c(Cl)c2)c(C)c1NC(=O)c1cc(-c2ccco2)on1	Bead autofluor 21457
COc1cccc(OCc2ccc(Cn3nc(NC(=O)NCCc4ccc(OC)c(OC)c4)c4ccccc43)cc2)c1	none (no result: MazEF act)
Fc1ccc2c(c1)C1C=CCC1C(c1cc3c(cc1Br)OCO3)N2 (centres undefined)	Bead autofluor 19890, BoNT A protease inconclusive
Clc1ccccc1COc1ccc(/C=N/n2cnnc2)cc1	none
CC(=O)c1ccc(NC(=O)NC2CCCCCCC2)cc1	none
O=C(NN1C(=O)c2ccccc2NC1c1ccc([N+](=O)[O-])o1)c1ccc(Br)cc1 (centres undefined)	MazEF act 63.6
CCn1cc(C(=O)NCc2ccco2)c(=O)c2cc(S(=O)(=O)N3CCC(C)CC3)ccc21	Bead autofluor 20447
O=C(Nc1ccc(F)cc1)N1CCOCC1	Bead autofluor 19165, BoNT A protease inconclusive
CC1(C)N=C(c2ccc(Cl)cc2Cl)C(=O)N1	Bead autofluor 22553
CC(=O)NC12CC3CC(C1)CC(C(=O)Oc1ccc(N(C)S(=O)(=O)c4cc(C)ccc4C)cc1)(C3)C2	none
C[n+]1cn(CC(O)COCc2ccccc2)c2ccccc21 (centres undefined)	none
CCn1cc(C(=O)NCc2ccco2)c(=O)c2cc(S(=O)(=O)N3CC(C)CC(C)C3)ccc21 (centres undefined)	Bead autofluor 19725
O=C(C[n+]1cc(Br)cc2ccccc21)c1ccc(Cl)cc1	BoNT A protease 104
CC1C=CC=CC=CC=CC=CC=CC=CC(OC2OC(C)C(O)C(N)C2O)CC2OC(O)(CC(O)CC(O)C(O)CCC(O)CC(O)CC(=O)OC(C)C(C)C1O)CC(O)C2C(=O)O (centres undefined)	none
CSc1ccc(C2Nc3ccccc3-c3cc(C)nn32)cc1 (centres undefined)	Bead autofluor 21584
COc1cccc(Nc2nc(C(N)C3CCCCC3)cs2)n1 (centres undefined)	none (no result: MazEF act)
CCOc1ccc(NC(=O)CSc2nc3ccccc3c(=O)n2CCCC(=O)N2CCCC2)cc1	none
O=C(C1=NN[C@@H]2C(=O)N(c3cccc(F)c3)C(=O)[C@H]12)c1ccc2ccccc2n1	MazEF act 73
O=C(CCSc1nnc2ccccn12)Nc1ccc(F)cc1	Bead autofluor 23399
CCNC(=O)C1(c2ccccc2)CCCC1	none
CCOC(=O)c1c(C)[nH]c(C(=O)COC(=O)C2(C)CC2(Cl)Cl)c1C (centres undefined)	Bead autofluor 23186
COc1ccc(N(CC(=O)Nc2ccccc2C(=O)NCC(C)C)S(C)(=O)=O)cc1	none
COc1ccc(-c2nc3ccc(C(=O)NCC(OC)OC)cc3nc2-c2ccc(OC)c(OC)c2)cc1OC	none
Cc1scc(C(=O)N2CCN(S(C)(=O)=O)CC2)c1-c1ccccc1	Bead autofluor 24362, BoNT A protease inconclusive
CCCCn1c(O)c(C(CC)=Nc2ccc3c(c2)CCC3)c(=O)[nH]c1=O	Bead autofluor 16607
COC(=O)c1c(NC(=O)Cc2cccs2)sc2c1CCCC2	none
CC(=O)c1cccc(S(=O)(=O)N2CCn3cccc3C2C)c1 (centres undefined)	none
O=S(=O)(NCCc1ccncc1)c1ccc(Br)cc1	Bead autofluor 22923
CCCCOC(=O)CCc1nc2ccccc2[nH]c1=O	Bead autofluor 18710
COC(=O)c1ccc(CS(=O)(=O)c2ccccc2C)o1	Bead autofluor 23513, BoNT A protease inconclusive
C=CCN(c1ccccc1OC)S(=O)(=O)c1cccc(C(=O)OCC(=O)c2c(N)n(C)c(=O)n(C)c2=O)c1	none (no result: Bead autofluor, BoNT F protease, BoNT A protease, Anthrax LF inh2)
COc1cc(Cn2c3ccc(NC(=O)NCc4ccc(F)cc4)cc3c(=O)n2C)ccc1F	none (no result: MazEF act)
CCCOc1ccc(-c2nnn(CC(=O)OCC)n2)cc1	Bead autofluor 22991
CCN1C(c2ccccc2)=C(c2ccccc2)S/C1=C\C=C1/SC(=S)N(C)C1=O	BoNT A protease 98, Anthrax LF inh2 44
N#Cc1c(-c2ccncc2)c2c([nH]c1=S)CCCC2	none
COc1ccc2[nH]c(=O)c(C(c3nnnn3C3CCCCC3)N3CCN(C)CC3)cc2c1 (centres undefined)	none
CCN(CC)C(=O)[C@H]1C[C@H](CC(=O)NCCCn2ccnc2)C(=O)N2CCc3c([nH]c4cc(CCC(=O)N(C)C)ccc34)[C@]12C	none
CN1CCN(c2ccc(CNC[C@H]3O[C@@H](n4cnc5c(=O)[nH]c(N)nc54)[C@H](O)[C@@H]3O)c(F)c2)CC1	none (no result: MazEF act)
Cc1cccn2c(=O)c(C=O)c(N3CCCCC3)nc12	none
CCN(CC)C(=O)c1cc2cc(Br)ccc2oc1=O	Bead autofluor 22173, BoNT A protease inconclusive
COc1ccccc1NC(=O)c1ccc(Br)o1	none
CCc1ccccc1NC(=O)c1cccc(N2C(=O)C3C4CCC(C4)C3C2=O)c1 (centres undefined)	Bead autofluor 23495, BoNT A protease inconclusive
COC(=O)c1ccc2c(=O)n(-c3ccc(OC)cc3)c(=S)[nH]c2c1	none
CCN(CC)c1ccc(NC(=O)Nc2cccc(C(C)=O)c2)cc1	Bead autofluor 19762
O=C(Nc1sc2c(c1C(=O)O)CCCC2)c1cccs1	Bead autofluor 24122
O=C(/C=C/c1ccc(Cl)cc1)N1CCN(CCN2C(=O)c3cccc4cccc(c34)C2=O)CC1	none
O=C1/C(=C/c2cccs2)SC(=S)N1c1cccc(O)c1	none
CCC(=O)N1N=C(c2ccc(NS(C)(=O)=O)cc2)CC1c1ccc(C)cc1 (centres undefined)	Bead autofluor 19251, BoNT A protease inconclusive
O=C(NCc1ccco1)c1cc(-c2ccco2)on1	Bead autofluor 16474, BoNT A protease inconclusive
COc1ccccc1OCC(=O)Nc1ccc(-c2nnc(-c3ccco3)o2)cc1	none
Cc1ccc(C2(C(F)(F)F)NC(=O)N3CCN=C3S2)cc1 (centres undefined)	Bead autofluor 21208, BoNT A protease inconclusive
CCCCOc1ccc(Cl)cc1CSc1nnc(CC)n1N	Bead autofluor 24086
CCSc1ccccc1C(=O)NCc1ccc(S(N)(=O)=O)cc1	Bead autofluor 23721
CCC(=O)c1ccccc1OCCCN1C(=O)NC(C)(C)C1=O	none
COC(=O)c1ccc(NC(=O)CN(C)S(=O)(=O)c2ccc(OC)c(C)c2)cc1	Bead autofluor 24716

From PubChem
